Test results: PubChem BioAssay (EPA / NIEHS)
The source made the active and inactive calls. Rule for the calls: active = hit-call score of the fitted dose curve at least 0.9, where 1 is the maximum; inactive = score below 0.9.

Assays:
Conditions in all cases: mRNA level, 48 h; actives raise or lower the signal
[1] = read-out: Bcl-2 (BAD) gene, BAD (gene 572); experiment: LTEA_HepaRG_BAD: Life Technologies and Expression Analysis (LTEA) Assay for Bcl-2 (BAD) gene using HepaRG (AID 2283469)
Procedure, shortened: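 BAD transcript change, measured by qRT-PCR against three housekeeping genes and fitted in both directions relative to 0.5% DMSO, after 48 h chemical treatment of human HepaRG liver cells at concentrations up to 100 uM.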

[2] = read-out: Bcl-2 (BAX) gene, BAX (gene 581); experiment: LTEA_HepaRG_BAX: Life Technologies and Expression Analysis (LTEA) Assay for Bcl-2 (BAX) gene using HepaRG (AID 2283470)
Procedure, shortened: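 Differentiated HepaRG cells exposed 48 h in serum-free induction medium, eight half-log concentrations from 100 uM, in duplicate, 0.5% DMSO vehicle. BAX mRNA by TaqMan qRT-PCR, normalised to ACTB, GAPDH and POLR2A.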

[3] = read-out: adenosine kinase (ADK) gene, ADK (gene 132); experiment: LTEA_HepaRG_ADK: Life Technologies and Expression Analysis (LTEA) Assay for adenosine kinase (ADK) gene using HepaRG (AID 2283471)
Procedure, shortened: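 Differentiated HepaRG cells dosed 48 h in serum-free induction medium, 0.5% DMSO vehicle, eight half-log concentrations from 100 uM, in duplicate. ADK mRNA by TaqMan qRT-PCR normalised to ACTB, GAPDH, POLR2A; bidirectional fit versus DMSO.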

[4] = read-out: BCL2L11 (gene 10018); experiment: LTEA_HepaRG_BCL2L11: Life Technologies and Expression Analysis (LTEA) Assay for Bcl-2 (BCL2L11) gene using HepaRG (AID 2283473)
Procedure, shortened: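 Differentiated human HepaRG cells in serum-free induction medium were exposed in duplicate for 48 h to eight concentrations (top 100 uM, half-log steps, 0.5% DMSO). BCL2L11 mRNA was quantified by TaqMan qRT-PCR, normalized to ACTB/GAPDH/POLR2A, bidirectional fit versus DMSO.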

[5] = read-out: Apolipoprotein A-V (APOA5) gene, APOA5 (gene 116519); experiment: LTEA_HepaRG_APOA5: Life Technologies and Expression Analysis (LTEA) Assay for Apolipoprotein A-V (APOA5) gene using HepaRG (AID 2283474)
Procedure, shortened: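 Differentiated human HepaRG cells were exposed in duplicate for 48 h to eight half-log concentrations from 100 uM in 0.5% DMSO. APOA5 mRNA was quantified by TaqMan qRT-PCR, normalized to ACTB, GAPDH and POLR2A, and fitted bidirectionally against DMSO.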

[6] = read-out: Apoptosis regulator Bcl-2 (Homo sapiens) (UniProt P10415); experiment: LTEA_HepaRG_BCL2: Life Technologies and Expression Analysis (LTEA) Assay for Bcl-2 gene using HepaRG (AID 2283475)
Procedure, shortened: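 Differentiated human HepaRG cells in serum-free induction medium exposed 48 h, in duplicate, to 8-point half-log series from 100 uM in 0.5% DMSO. BCL2 mRNA by qRT-PCR (TaqMan/Fluidigm), normalized to ACTB, GAPDH, POLR2A; bidirectional fit against DMSO.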

[7] = read-out: Bcl-2 (BID) gene, BID (gene 637); experiment: LTEA_HepaRG_BID: Life Technologies and Expression Analysis (LTEA) Assay for Bcl-2 (BID) gene using HepaRG (AID 2283476)
Procedure, shortened: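 Gene expression by qRT-PCR in HepaRG cells after 48 h exposure, duplicate wells, eight half-log concentrations topping at 100 uM in 0.5% DMSO. Normalized to ACTB, GAPDH, POLR2A; bidirectional fitting relative to DMSO.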

[8] = read-out: Caspase-3 (Homo sapiens) (UniProt P42574); experiment: LTEA_HepaRG_CASP3: Life Technologies and Expression Analysis (LTEA) Assay for cysteine-aspartic acid protease (CASP3) using HepaRG (AID 2283477)
Procedure, shortened: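 Differentiated human HepaRG cells in serum-free induction medium were exposed 48 h to 8-point half-log concentrations from 100 uM (0.5% DMSO vehicle). CASP3 mRNA was measured by qRT-PCR, normalised to ACTB, GAPDH and POLR2A, with bidirectional fitting against DMSO.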

[9] = read-out: Cytochrome P450 (CYP24A1), CYP24A1 (gene 1591); experiment: LTEA_HepaRG_CYP24A1: Life Technologies and Expression Analysis (LTEA) Assay for Cytochrome P450 (CYP24A1) using HepaRG (AID 2283478)
Procedure, shortened: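 Differentiated HepaRG cells, pre-cultured 48 h, were exposed in duplicate for 48 h in serum-free induction medium to 8 half-log concentrations (top 100 uM, 0.5% DMSO). CYP24A1 mRNA was quantified by TaqMan qRT-PCR, normalized to ACTB/GAPDH/POLR2A, fitted bidirectionally versus DMSO.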

[10] = read-out: Cytochrome P450 (CYP1A2), CYP1A2 (gene 1544); experiment: LTEA_HepaRG_CYP1A2: Life Technologies and Expression Analysis (LTEA) Assay for Cytochrome P450 (CYP1A2) using HepaRG (AID 2283479)
Procedure, shortened: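 Differentiated human HepaRG cells in serum-free induction medium were exposed in duplicate for 48 h to 8-point half-log concentrations up to 100 uM in 0.5% DMSO. CYP1A2 mRNA measured by qRT-PCR, normalized to ACTB, GAPDH, POLR2A; bidirectional fit vs DMSO.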

[11] = read-out: cysteine-aspartic acid protease (CASP8), CASP8 (gene 841); experiment: LTEA_HepaRG_CASP8: Life Technologies and Expression Analysis (LTEA) Assay for cysteine-aspartic acid protease (CASP8) using HepaRG (AID 2283480)
Procedure, shortened: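 HepaRG, 48 h exposure, duplicate wells; 8 conc, half-log from 100 uM, 0.5% DMSO. Serum-free induction medium. CASP8 mRNA by TaqMan qRT-PCR, norm. ACTB/GAPDH/POLR2A; gain/loss fitted vs DMSO.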

[12] = read-out: Cytochrome P450 (CYP2B6), CYP2B6 (gene 1555); experiment: LTEA_HepaRG_CYP2B6: Life Technologies and Expression Analysis (LTEA) Assay for Cytochrome P450 (CYP2B6) using HepaRG (AID 2283481)
Procedure, shortened: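 Differentiated HepaRG cells, serum-free induction medium, exposed 48 h in duplicate to 8-point half-log concentrations from 100 uM in 0.5% DMSO. CYP2B6 mRNA by qRT-PCR, normalized to ACTB, GAPDH, POLR2A; bidirectional fit versus DMSO.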

[13] = read-out: Cytochrome P450 2C19 (Homo sapiens) (UniProt P33261); experiment: LTEA_HepaRG_CYP2C19: Life Technologies and Expression Analysis (LTEA) Assay for CYP2C19 using HepaRG (AID 2283482)
Procedure, shortened: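 Differentiated human HepaRG cells were exposed for 48 h in serum-free induction medium to 8 concentrations (top 100 uM, half-log steps, 0.5% DMSO). CYP2C19 mRNA was measured by qRT-PCR, normalized to ACTB/GAPDH/POLR2A, and fitted bidirectionally against DMSO.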

[14] = read-out: CYP2C8 (gene 1558); experiment: LTEA_HepaRG_CYP2C8: Life Technologies and Expression Analysis (LTEA) Assay for CYP2C8 using HepaRG (AID 2283483)
Procedure, shortened: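 CYP2C8 mRNA induction or loss, by qRT-PCR normalized to ACTB/GAPDH/POLR2A, is read in HepaRG cells after 48 h treatment. Concentrations run from 100 uM down in half-log dilutions, with 0.5% DMSO as vehicle and baseline.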

[15] = read-out: CYP2C9 (gene 1559); experiment: LTEA_HepaRG_CYP2C9: Life Technologies and Expression Analysis (LTEA) Assay for CYP2C9 using HepaRG (AID 2283484)
Procedure, shortened: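 Cells plated 48 h, switched to serum-free induction medium, then treated in duplicate for 48 h at eight concentrations (max 100 uM, 0.5% DMSO). RNA then analysed by qRT-PCR for CYP2C9; curves fitted in both directions relative to DMSO.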

[16] = read-out: CYP2E1 (gene 1571); experiment: LTEA_HepaRG_CYP2E1: Life Technologies and Expression Analysis (LTEA) Assay for CYP2E1 using HepaRG (AID 2283485)
Procedure, shortened: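 HepaRG cells, plated 48 h, then exposed 48 h in serum-free induction medium to eight half-log concentrations from 100 uM in 0.5% DMSO, duplicate. CYP2E1 mRNA by qRT-PCR, normalized to ACTB/GAPDH/POLR2A; bidirectional fit versus DMSO.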

[17] = read-out: CYP4A11 (gene 1579); experiment: LTEA_HepaRG_CYP4A11: Life Technologies and Expression Analysis (LTEA) Assay for CYP4A11 using HepaRG (AID 2283486)
Procedure, shortened: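 Differentiated HepaRG cells, serum-free induction medium, exposed 48 h in duplicate to 8-point half-log series from 100 uM in 0.5% DMSO. CYP4A11 mRNA measured by qRT-PCR, normalized to ACTB, GAPDH, POLR2A; bidirectional fit versus DMSO.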

[18] = read-out: Cytochrome P450 3A4 (Homo sapiens) (UniProt P08684); experiment: LTEA_HepaRG_CYP3A4: Life Technologies and Expression Analysis (LTEA) Assay for CYP3A4 using HepaRG (AID 2283487)
Procedure, shortened: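 Differentiated HepaRG cells in serum-free induction medium exposed in duplicate for 48 h to 8 half-log concentrations up to 100 uM in 0.5% DMSO. CYP3A4 mRNA measured by qRT-PCR normalized to ACTB, GAPDH and POLR2A; bidirectional fit versus DMSO.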

[19] = read-out: DNA damage-inducible transcript 3 (DDIT3), DDIT3 (gene 1649); experiment: LTEA_HepaRG_DDIT3: Life Technologies and Expression Analysis (LTEA) Assay for DNA damage-inducible transcript 3 (DDIT3) using HepaRG (AID 2283488)
Procedure, shortened: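 HepaRG cells, 48 h after plating, exposed 48 h in serum-free induction medium to 8 half-log concentrations up to 100 uM in 0.5% DMSO, in duplicate. DDIT3 mRNA measured by TaqMan qRT-PCR, normalized to ACTB, GAPDH and POLR2A. Fitted bidirectionally against DMSO.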

Sequence of Cytochrome P450 2C19 (Homo sapiens) (P33261 whole entry, looked up): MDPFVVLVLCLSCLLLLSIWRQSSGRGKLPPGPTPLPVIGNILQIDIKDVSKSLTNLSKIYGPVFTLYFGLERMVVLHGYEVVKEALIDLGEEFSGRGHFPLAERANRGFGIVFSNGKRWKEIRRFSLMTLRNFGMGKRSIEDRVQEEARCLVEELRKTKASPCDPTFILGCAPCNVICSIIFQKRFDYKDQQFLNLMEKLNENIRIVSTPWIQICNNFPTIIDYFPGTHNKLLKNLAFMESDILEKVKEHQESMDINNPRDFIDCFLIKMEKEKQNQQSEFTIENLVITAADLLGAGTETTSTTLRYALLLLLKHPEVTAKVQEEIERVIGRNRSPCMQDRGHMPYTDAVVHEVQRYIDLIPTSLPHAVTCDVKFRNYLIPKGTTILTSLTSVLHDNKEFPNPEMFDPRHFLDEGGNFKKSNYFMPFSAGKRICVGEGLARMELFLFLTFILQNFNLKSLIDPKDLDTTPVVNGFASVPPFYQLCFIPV
Sequence of Apoptosis regulator Bcl-2 (Homo sapiens) (P10415 whole entry, looked up): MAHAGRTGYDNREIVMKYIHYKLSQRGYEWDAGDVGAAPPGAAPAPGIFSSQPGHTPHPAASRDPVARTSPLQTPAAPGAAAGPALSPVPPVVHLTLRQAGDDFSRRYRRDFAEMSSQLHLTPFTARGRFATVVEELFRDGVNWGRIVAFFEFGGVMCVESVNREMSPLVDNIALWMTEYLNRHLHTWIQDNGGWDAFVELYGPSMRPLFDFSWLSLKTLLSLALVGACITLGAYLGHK
Sequence of Cytochrome P450 3A4 (Homo sapiens) (P08684 whole entry, looked up): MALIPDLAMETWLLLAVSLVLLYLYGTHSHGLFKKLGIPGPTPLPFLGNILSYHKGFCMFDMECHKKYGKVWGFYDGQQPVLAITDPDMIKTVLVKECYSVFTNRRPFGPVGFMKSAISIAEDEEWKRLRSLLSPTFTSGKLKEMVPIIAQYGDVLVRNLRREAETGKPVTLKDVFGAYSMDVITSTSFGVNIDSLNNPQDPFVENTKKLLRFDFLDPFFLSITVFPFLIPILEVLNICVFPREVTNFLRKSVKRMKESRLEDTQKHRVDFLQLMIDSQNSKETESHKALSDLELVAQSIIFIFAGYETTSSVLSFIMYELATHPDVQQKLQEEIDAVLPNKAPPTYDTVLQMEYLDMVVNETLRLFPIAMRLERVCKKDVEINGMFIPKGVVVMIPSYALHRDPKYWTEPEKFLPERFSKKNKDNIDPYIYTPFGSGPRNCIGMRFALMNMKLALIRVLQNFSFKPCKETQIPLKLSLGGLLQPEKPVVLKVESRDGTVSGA
Sequence of Caspase-3 (Homo sapiens) (P42574 whole entry, looked up): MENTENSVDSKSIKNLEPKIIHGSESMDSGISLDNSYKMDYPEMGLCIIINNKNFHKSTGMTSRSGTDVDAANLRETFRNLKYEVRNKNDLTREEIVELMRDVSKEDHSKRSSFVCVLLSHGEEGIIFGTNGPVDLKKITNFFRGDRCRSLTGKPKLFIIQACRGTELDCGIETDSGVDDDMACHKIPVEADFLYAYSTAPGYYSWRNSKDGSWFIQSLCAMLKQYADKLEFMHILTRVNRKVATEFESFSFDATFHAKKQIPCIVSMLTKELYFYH

CCOc1cc(C(C)(C)C)ccc1C1COC(c2c(F)cccc2F)=N1 (configuration not stated)
outcome [1]: inactive | outcome [2]: inactive | outcome [3]: inactive | outcome [4]: inactive | outcome [5]: inactive | outcome [6]: inactive | outcome [7]: inactive | outcome [8]: inactive | outcome [9]: inactive | outcome [10]: inactive | outcome [11]: inactive | AC50 [12]: 8.33 µM (active) | AC50 [13]: 8.34 µM (active) | AC50 [14]: 7.92 µM (active) | outcome [15]: inactive | AC50 [16]: 18.7 µM (active) | AC50 [17]: 57.4 µM (active) | AC50 [18]: 4.8 µM (active) | AC50 [19]: 52.1 µM (active)

COCC(=O)N(c1c(C)cccc1C)C(C)C(=O)OC (configuration not stated)
outcome [1]: inactive | outcome [2]: inactive | outcome [3]: inactive | outcome [4]: inactive | outcome [5]: inactive | outcome [6]: inactive | outcome [7]: inactive | outcome [8]: inactive | outcome [9]: inactive | outcome [10]: inactive | outcome [11]: inactive | AC50 [12]: 1.23 µM (active) | AC50 [13]: 3.91 µM (active) | outcome [14]: inactive | outcome [15]: inactive | AC50 [16]: 50 µM (active) | outcome [17]: inactive | outcome [19]: inactive

CCOc1nc(F)cc2nc(S(=O)(=O)Nc3c(Cl)cccc3Cl)nn12
outcome [1]: inactive | outcome [2]: inactive | AC50 [3]: 41.3 µM (active) | outcome [4]: inactive | outcome [5]: inactive | outcome [6]: inactive | outcome [7]: inactive | outcome [8]: inactive | outcome [9]: inactive | outcome [10]: inactive | AC50 [12]: 13.2 µM (active) | outcome [13]: inactive | outcome [14]: inactive | outcome [15]: inactive | AC50 [16]: 20.3 µM (active) | outcome [17]: inactive | AC50 [18]: 1.85 µM (active) | outcome [19]: inactive

O=C(O)c1c(Cl)ccc2cc(Cl)cnc12
outcome [1]: inactive | outcome [2]: inactive | outcome [3]: inactive | outcome [4]: inactive | outcome [5]: inactive | outcome [6]: inactive | outcome [7]: inactive | outcome [8]: inactive | outcome [9]: inactive | outcome [10]: inactive | outcome [12]: inactive | outcome [13]: inactive | outcome [14]: inactive | outcome [15]: inactive | outcome [16]: inactive | outcome [17]: inactive | outcome [18]: inactive | outcome [19]: inactive

Nc1c(Cl)c(Cl)nc(C(=O)O)c1Cl
outcome [1]: inactive | outcome [2]: inactive | outcome [3]: inactive | outcome [4]: inactive | outcome [5]: inactive | outcome [6]: inactive | outcome [7]: inactive | outcome [8]: inactive | outcome [9]: inactive | AC50 [10]: 50 µM (active) | outcome [11]: inactive | outcome [12]: inactive | outcome [13]: inactive | outcome [14]: inactive | outcome [15]: inactive | outcome [16]: inactive | outcome [17]: inactive | outcome [18]: inactive | outcome [19]: inactive
